# Assay results reported in PubChem BioAssay AID1259418 (Broad Institute, 2018).
# Screen size: about 3,400 compounds; about 840 (25%) were called active. About 11% were inconclusive and are not listed.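 How the source made its calls: active means fitted half-maximal concentration of signal decrease at or below twice the sample's top tested concentration; inconclusive means flat curve between -70 and -30 percent, or poor fit; inactive means flat within 30 percent, signal rise, or potency above limit.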 These entries were drawn from the full list. Measured potencies and affinities stand elsewhere.
# Assay: inhibitors of Toxoplasma growth in IFN-γ-primed HeLa – cell-based, ME49Luc, luciferase, 72 h, dose response (AID 1259418)
# Conditions: T. gondii ME49Luc in IFN-y HeLa, active compounds read low, -100% = high-dose IFN-γ control wells; at 19.5 µM unless noted
row,Structure (SMILES),max activity
1,Cc1nc2ccccc2n1CC(O)Cn1c2ccccc2c2ccccc21 (stereo unspecified),28.9% (inactive)
2,CCOc1ccc(NC(=O)Nc2ccc(-c3nc(-c4ccc(C)cc4C)co3)cc2)cc1,21.2% [at 0.16 µM] (inactive)
3,CCc1ccc2c(c1)cc(S(=O)(=O)c1ccccc1)c(=O)n2CC(=O)NC1CCCCC1,-12.7% [at 1.35 µM] (inactive)
4,N#Cc1cccc(-c2ccc([C@H]3[C@H]4CN(Cc5ccccc5F)CCCCN4[C@H]3CO)cc2)c1,26.6% [at 10 µM] (inactive)
5,COc1ccccc1NC(=O)N1CCCCN2[C@H](CO)[C@@H](c3ccc(-c4cccc(C#N)c4)cc3)[C@H]2C1,24.8% [at 10 µM] (inactive)
6,Cc1cccc(Cn2c(CN3CCC(C(=O)N4CCCC4)CC3)cc3ccccc32)c1,-9.03% [at 0.35 µM] (inactive)
7,Cc1ccc(C2=NC3(CCN(CC(=O)Nc4ccccc4C(F)(F)F)CC3)NC2=O)cc1,-14.3% [at 0.35 µM] (inactive)
8,CN(C)c1ccc(-c2nc3c([nH]2)c(=O)n(C)c(=O)n3C)cc1,17.3% [at 10 µM] (inactive)
9,Cc1ccc(-c2coc(-c3ccc(NC(=O)Nc4cc(F)ccc4F)cc3)n2)c(C)c1,-9.54% [at 5 µM] (inactive)
10,COc1ccc(CN2CCC3(CC(n4cnnc4)CO3)C2)cc1 (stereo unspecified),33.5% (inactive)
11,COc1ccc(CN2CCc3nc(SCc4nc(-c5ccccc5)oc4C)[nH]c(=O)c3C2)cc1,-18.7% [at 2.6 µM] (inactive)
12,COCCCN1CCc2nc(SCc3nc(-c4ccccc4)oc3C)[nH]c(=O)c2C1,21% [at 2.6 µM] (inactive)
13,COc1ccccc1CN1CCc2nc(SCc3nc(-c4cccc(C)c4)oc3C)[nH]c(=O)c2C1,14.5% [at 0.35 µM] (inactive)
14,COc1ccc(NC(=O)CN2CCC3(CC2)N=C(c2cccc(F)c2)C(=O)N3)cc1OC,28.6% [at 10 µM] (inactive)
15,COc1ccc(-c2nc(N(CCN(C)C)Cc3ccccc3)c3ccccc3n2)cc1,-20.1% [at 5 µM] (inactive)
16,COc1ccc(-c2nc(N(Cc3ccco3)C3CCCCC3)c3ccccc3n2)cc1,-11.5% [at 2.6 µM] (inactive)
17,CCCN(CCC)c1nc(-c2ccc(OC)cc2)nc2ccccc12,-8.92% [at 0.35 µM] (inactive)
18,CCCCN(Cc1ccco1)c1nc(-c2ccc(OC)cc2)nc2ccccc12,14.7% [at 0.35 µM] (inactive)
19,CCN(CCN(C)C)c1nc(-c2ccc(OC)cc2)nc2ccccc12,-29.5% (inactive)
20,COc1ccc(-c2nc(NCCCN(Cc3ccco3)C3CCCC3)c3ccccc3n2)cc1,-19.2% [at 5 µM] (inactive)
21,CN(c1nc(-c2ccc(Cl)cc2)nc2ccccc12)C1CCCCC1,11.9% [at 0.68 µM] (inactive)
22,COc1ccc(-c2nc(N(C)c3ccc(F)cc3)c3ccccc3n2)cc1,36% (inactive)
23,NC(=O)C1(N2CCCCC2)CCN(c2ccc(NC(=O)c3cccc(Cl)c3)cc2C(=O)O)CC1,1% (inactive)
24,Cc1ccc(-c2coc(-c3ccc(NC(=O)Nc4ccc(C)c(F)c4)cc3)n2)cc1,19.5% [at 10 µM] (inactive)
25,Cc1cc(C(F)(F)F)nn1CC(=O)N1CCCC1c1cc(C(C)C)no1 (stereo unspecified),16% [at 2.6 µM] (inactive)
26,COc1cccc(CC(=O)N2CCC[C@@H]2C(=O)NCCc2csc(-c3ccccc3)n2)c1,18.6% [at 0.16 µM] (inactive)

row,Structure (SMILES),max activity
1,Cc1ccc2c(c1C)-n1cccc1C1(CCN(C(=O)c3ccc(Br)o3)CC1)N2,9.35% [at 0.35 µM] (inactive)
2,COc1ccc(-c2nc(NCc3ccc(C)o3)c3ccccc3n2)cc1,-32.7% [at 1.35 µM] (inactive)
3,COc1ccc(-c2nc(N(CC(C)C)CC(C)C)c3ccccc3n2)cc1,-12.7% [at 0.35 µM] (inactive)
4,COc1ccc(-c2nc(N(C)Cc3ccccc3)c3ccccc3n2)cc1,21.9% (inactive)
5,CCCCN(C)c1nc(-c2ccc(OC)cc2)nc2ccccc12,16.9% [at 0.35 µM] (inactive)
6,CN(Cc1ccco1)c1nc(-c2ccc(Cl)cc2)nc2ccccc12,-31.8% [at 0.16 µM] (inactive)
7,Cc1ccc(-c2coc(-c3ccc(NC(=O)Nc4cc(C)cc(C)c4)cc3)n2)cc1,-13.8% [at 0.68 µM] (inactive)
8,CCc1nc(OCC(=O)Nc2cc(C)cc(C)c2)c2ccccc2n1,9.9% [at 10 µM] (inactive)
9,COc1ccccc1N(Cc1nc(-c2ccccc2)oc1C)S(=O)(=O)c1ccc(C)cc1,13.3% [at 0.16 µM] (inactive)
10,COc1ccc(S(=O)(=O)N(Cc2nc(-c3ccccc3)oc2C)c2ccccc2OC)cc1,-10.3% [at 5 µM] (inactive)
11,c1cnc(N2CCC(Oc3cnccn3)CC2)nc1,28.4% [at 10 µM] (inactive)
12,CCc1ccccc1NC(=O)Nc1ccc(-c2nc(-c3ccc(C)cc3)co2)cc1,-15.7% [at 0.68 µM] (inactive)
13,CCOc1ccc(CC(=O)N2CCC3(CC2)Nc2cc(OC)ccc2-n2cccc23)cc1OCC,-11.1% [at 10 µM] (inactive)
14,COc1ccc(CNc2nc(SCc3cc(=O)n4cc(Cl)ccc4n3)nc3ccccc23)cc1,14.6% [at 5 µM] (inactive)
15,COCC#Cc1ccc([C@@H]2[C@@H](CO)N3C(=O)CN(C(=O)c4ccncc4)C[C@H]23)cc1,28.6% (inactive)
16,COCC#Cc1ccc([C@H]2[C@@H](CO)N3C(=O)CN(C(=O)C4CCCCC4)C[C@@H]23)cc1,51.9% (inactive)
17,COCC#Cc1ccc([C@@H]2[C@H]3CN(C(=O)C4CCCCC4)CC(=O)N3[C@H]2CO)cc1,27.9% (inactive)
18,COCC#Cc1ccc([C@@H]2[C@@H](CO)N3C(=O)CN(C(=O)c4ccncc4)C[C@@H]23)cc1,31.2% (inactive)
19,COc1ccc(NC(=O)Nc2ccc(-c3nc(-c4ccc(C)cc4)co3)cc2)cc1Cl,83.9% (inactive)
20,COc1cccc(NC(=O)CCC2Nc3c4ccccc4nc(=S)n3C2=O)c1 (stereo unspecified),16.8% [at 0.68 µM] (inactive)
21,Cc1ccc(Cl)cc1N(CC(=O)Nc1c(F)cccc1F)S(C)(=O)=O,6.87% (inactive)
22,Cc1sc(-c2nc(C(C)C)cs2)cc1S(=O)(=O)N1CCC(C)CC1,11.7% (inactive)
23,Cc1ccccc1-c1nc(CN2CCN(C(=O)Nc3cccc(Cl)c3)CC2)c(C)o1,10.5% [at 5 µM] (inactive)
24,Cc1ccc(-c2nc3c(s2)CN(C(=O)Nc2cccc(C)c2C)CC3)cc1,22.5% [at 5 µM] (inactive)
25,CC(=O)NCCNC(=O)CC1Nc2c3ccccc3nc(=S)n2C1=O (stereo unspecified),32% (inactive)
26,COc1ccccc1CNc1nc(-c2ccc(Cl)cc2)nc2ccccc12,9.39% [at 0.35 µM] (inactive)

row,Structure (SMILES),max activity
1,Cc1oc(-c2ccccc2)nc1Cn1nnc(-c2nc(-c3cccc(Br)c3)no2)c1C,5.37% [at 0.16 µM] (inactive)
2,Cc1nc(CCNC(=O)C2CCN(S(=O)(=O)c3cccc(Cl)c3C)CC2)cs1,-10.4% [at 5 µM] (inactive)
3,CCCCc1ccc(Nc2ncnc3c2cnn3-c2ccc(OC)cc2)cc1,8.01% [at 5 µM] (inactive)
4,Cc1cccc(C)c1NC(=O)CN1CCC2(CC1)N=C(c1cccc(F)c1)C(=O)N2,21.4% [at 0.35 µM] (inactive)
5,COc1cc(NC(=O)COc2nc(C)nc3ccccc23)cc(OC)c1OC,39.1% [at 0.35 µM] (inactive)
6,O=S(=O)(c1ccccc1F)N1CCC(c2nc3ccc(-c4ccncc4)cn3n2)CC1,-8.38% [at 0.16 µM] (inactive)
7,O=C(C1CCOCC1)N1CC(=O)N2[C@@H](CO)[C@H](c3ccc(/C=C/c4ccccc4)cc3)[C@@H]2C1,16.6% (inactive)
8,CC(C)NC(=O)N1CC(=O)N2[C@H](CO)[C@H](c3ccc(/C=C/c4ccccc4)cc3)[C@@H]2C1,15.1% (inactive)
9,CC(C)c1ccc(-c2nc3c([nH]2)c(=O)n(C)c(=O)n3C)cc1,36.8% (inactive)
10,COc1ccc(-c2nc(N3CCN(c4ccccc4OC)CC3)c3ccccc3n2)cc1,-19.4% [at 0.35 µM] (inactive)
11,COc1ccc(-c2nc(N3CCN(c4ccccc4F)CC3)c3ccccc3n2)cc1,-17% [at 0.35 µM] (inactive)
12,COc1ccc(CCNc2ncnc3c2cnn3-c2ccc(C)cc2C)cc1OC,-45% [at 0.16 µM] (inactive)
13,CCc1nc(OCC(=O)Nc2ccc(F)cc2)c2ccccc2n1,24.6% [at 0.35 µM] (inactive)
14,COc1ccc(-c2nc(Cn3c(=O)c4c(C)cc(C)nc4n(-c4ccccc4)c3=O)c(C)o2)cc1OC,-11.3% [at 1.35 µM] (inactive)
15,COc1ccc(NC(=O)CN2CCC3(CC2)N=C(c2ccc(Cl)cc2)C(=O)N3)cc1,-12.9% [at 0.68 µM] (inactive)
16,Cc1ccc(NC(=O)CN2CCC3(CC2)N=C(c2cccc(F)c2)C(=O)N3)cc1F,-40.4% (inactive)
17,CCc1ccccc1NC(=O)N1CCc2nc(-c3ccc(OC)c(OC)c3)sc2C1,6.34% (inactive)
18,CCC(=O)N1CCC2(CC1)Nc1ccc(C)c(C)c1-n1cccc12,-7.02% [at 5 µM] (inactive)
19,Cc1nc(OCC(=O)Nc2cc(F)ccc2C)c2ccccc2n1,23.1% [at 10 µM] (inactive)
20,Cc1ccc(-c2coc(-c3ccc(NC(=O)c4ccc(F)cc4)cc3)n2)cc1,95.6% (inactive)
21,Cc1ccc(-c2ccc([C@H]3[C@@H](CO)N4C(=O)CN(C(=O)NC(C)C)C[C@@H]34)cc2)cc1,46.5% (inactive)
22,COc1ccccc1NC(=O)N1CC(=O)N2[C@H](CO)[C@H](c3ccc(C#CC(C)C)cc3)[C@H]2C1,25.9% [at 5 µM] (inactive)
23,COc1ccccc1NC(=O)N1CC(=O)N2[C@H](C1)[C@@H](c1ccc(C#CC(C)C)cc1)[C@@H]2CO,-17.8% (inactive)
24,Cc1ccc(-c2ccc([C@@H]3[C@H](CO)N4C(=O)CN(C(=O)NC(C)C)C[C@@H]34)cc2)cc1,16.7% [at 5 µM] (inactive)
